Results filed as inconclusive are left out. Calls of active or inactive are those of the source. How the source made its calls: active means hit-call score of the fitted dose curve at least 0.9, where 1 is the maximum; inconclusive means response in the unintended direction; inactive means score below 0.9.
experiment: ATG_GAL4_TRANS: Attagene TRANS-FACTORIAL HepG2 Assay for GAL4 (Internal Marker) (AID 2282976); conditions: HepG2 Attagene TRANS GAL4 internal marker reporter
Procedure: ATG_TRANS is a cell-based, multiplexed-readout assay that uses HepG2, a human liver cell line, with measurements taken at 24 hours after chemical dosing in a 24-well plate.ATG_GAL4_TRANS is one of 30 assay component(s) measured or calculated from the ATG_TRANS assay. It is designed to make measurements of mRNA induction, a form of inducible reporter, as detected with fluorescence intensity signals by Reverse transcription polymerase chain reaction (RT-PCR) and Capillary electrophoresis technology.Data from the assay component ATG_GAL4_TRANS was analyzed into 1 assay endpoint. This assay endpoint, ATG_GAL4_TRANS, was analyzed in the positive analysis fitting direction relative to DMSO as the negative control and baseline of activity. Using a type of inducible reporter, measures of mRNA for gain-of-signal activity can be used to understand the background control at the transcription factor-level as they relate to the gene . Furthermore, this assay endpoint can be referred to as a secondary readout, because this assay has produced multiple assay endpoints where this one serves a background control function. To generalize the intended target to other relatable targets, this assay endpoint is annotated to the background measurement intended target family, where the subfamily is baseline control.
Human liver HepG2 cells are transiently transfected with multiple reporter transcription units (MRTUs) in 6-well plates using FuGene 6 reagent (Roche; 3 ml FuGene/1 mg DNA). The MRTU constructs are regulated by a cis-regulating element (promoter). […] A major difference between the CIS and TRANS system is that in CIS activities of endogenous TFs are measured, whereas the TRANS assay evaluates changes in activities of exogenous, chimeric NR-Gal4 proteins. […] At the end of 24 hour incubation, total RNA was isolated using TriZol reagent (Invitrogen). The isolated RNA is then reverse-transcribed using oligo(dT) primer and Mo-MLV reverse transcriptase (Invitrogen) with DNAse I (Ambion) treatment for 30 min. The one-tenth of the produced cDNA was amplified by PCR using Taq DNA polymerase (Invitrogen) and two reporter sequence-specific primers. The PCR products were fluorescently labeled by primer extension with 6-arboxyfluorescein (6-FAM) 5'-labeled reporter sequence-specific primer (2 min at 95 C, 20 s at 68 C and 10 min at 72 C) and these products were digested with 5U of HpaI (New England Biolabs) for 2h at 37 C. The fragments were purified using Qiaquick PCR columns (Qiagen), analyzed on an ABI 3130xL genetic analyzer (Applied Biosystems) with peak positions identified by using a set of X-rhodamine (ROX)-labeled MapMarker1000 molecular weight standards (BioVentures). The raw capillary electrophoresis data was processed using Attagraph software (Attagene).

| Compound | outcome |
| --- | --- |
| Cc1cccc(Nc2cc(Cl)nc(SCC(=O)O)n2)c1C | inactive |
| CC(=O)OCCOCCOCCOC(C)=O | inactive |
| COc1cc(C=O)ccc1O | inactive |
| COc1cc(S(=O)(=O)O)c(C)cc1N=Nc1c(O)ccc2cc(S(=O)(=O)O)ccc12 | inactive |
| CCCc1cc(=O)[nH]c(=S)[nH]1 | inactive |
| CC=Cc1ccc(O)c(OC)c1 | inactive |
| CCCCCCCCCCCC(=O)OC | inactive |
| NS(=O)(=O)c1cc2c(cc1Cl)NCNS2(=O)=O | inactive |
| O=[N+]([O-])C(CO)(CO)CO | inactive |
| CCCCCCCCCCC | inactive |
| NCC1(Cc2noc(=O)[nH]2)CCCCC1 | inactive |
| Cc1cccc([N+](=O)[O-])c1C | inactive |
| OC[C@@H](O)[C@@H](O)[C@H](O)[C@H](O)CO | inactive |
| COc1ccc(C)cc1N | inactive |
| CC1=C(/C=C/C(C)=C/C=C/C(C)=C/CO)C(C)(C)CCC1 | inactive |
| O=C(OCCCCCOC(=O)c1ccccc1)c1ccccc1 | inactive |
| Cc1cccc(C)c1O | inactive |
| COCCOCCOC | inactive |
| c1cc(-c2ccncc2)ccn1 | inactive |

| Compound | outcome |
| --- | --- |
| COCCOC[C@H](CC1(C(=O)NC2CCC(C(=O)O)CC2)CCCC1)C(=O)Oc1ccc2c(c1)CCC2 (stereo partly drawn) | inactive |
| CCCCCCCCCCCCCCCCCC(=O)O | inactive |
| CC(C)(C)c1cc(O)c(C(C)(C)C)cc1O | inactive |
| Cc1cc(NC(=O)C(=O)O)cc(C)c1Oc1ccc(O)c2c1CCC2 | inactive |
| C=CCOC(=O)c1ccccc1C(=O)OCC=C | inactive |
| CN[C@H]1CC[C@@H](c2ccc(Cl)c(Cl)c2)c2ccc(S(N)(=O)=O)cc21 | inactive |
| NC(=O)Cn1c(=O)cc(CCN2CCN(c3nccc4sccc34)CC2)c2ccc(F)cc21 | inactive |
| NCCO | inactive |
| O=C(O)Cc1ccccc1Nc1c(Cl)cccc1Cl | inactive |
| Cc1nc(C)nc(N2C[C@@H](C)N(c3ccnc([C@@H](C)O)n3)[C@@H](C)C2)n1 | inactive |
| Cc1ccc(C(C)C)c(O)c1 | inactive |
| CCCCC(CC)COC(=O)CC(C(=O)OCC(CC)CCCC)S(=O)(=O)O (stereo not drawn) | inactive |
| O=C(N[C@@H](Cc1ccccc1)[C@@H](O)C(=O)N1C[C@@H](O)[C@@H](O)C1)c1cc2cc(Cl)ccc2[nH]1 | inactive |
| CCOC(=O)C(C)(C)Oc1ccc(Cl)cc1 | inactive |
| CCCCc1ccc2c(n1)[C@@H](c1ccc(OC)cc1C[C@H](C)C(=O)O)[C@H](C(=O)O)[C@H]2c1ccc2c(c1)OCO2 | inactive |
| CC(=O)C(C)=CC1C(C)=CCCC1(C)C (stereo not drawn) | inactive |
| CNC(=O)[C@H]1O[C@@H](n2cnc3c(NCc4cc(Cl)ccc4OCc4cc(C)no4)ncnc32)[C@H](O)[C@@H]1N | inactive |
| CCCCOC(=O)CCCCCCCCC(=O)OCCCC | inactive |
| CCCCCCOCCO | inactive |

Reference: PubChem BioAssay (EPA / NIEHS)
